# Assay results reported in article PMC7862700, “An all-to-all approach to the identification of sequence-specific readers for epigenetic DNA modifications on cytosine”.
# What was measured:
# Assay in all cases: DAPPL (digital affinity profiling via proximity ligation, sequencing); 10 mM Tris-HCl pH 7.5, 50 mM NaCl, 1 mM DTT, 4% glycerol, room temperature, 30 min; GST-TFs on glutathione beads, 16-mer random dsDNA library, 0.1% formaldehyde crosslink after washing; high values mean tight binding
# FEV = molecular target: T1, FEV (Homo sapiens, UniProt Q99581 1-238); conditions: protein: recombinant; tags: N-terminal GST; dsDNA, one strand shown
# T1 sequence: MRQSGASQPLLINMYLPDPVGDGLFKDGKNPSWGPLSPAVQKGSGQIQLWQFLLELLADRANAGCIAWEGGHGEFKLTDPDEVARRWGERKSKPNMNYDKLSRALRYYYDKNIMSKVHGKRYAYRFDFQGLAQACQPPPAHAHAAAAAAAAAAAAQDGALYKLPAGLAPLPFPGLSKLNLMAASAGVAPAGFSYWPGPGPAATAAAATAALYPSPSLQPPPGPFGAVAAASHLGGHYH
# Outline: (§1)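 GST fusions of human transcription factors were expressed in yeast and captured with glutathione beads. Once given DNA barcodes and pooled alongside a tag-only sample, they were incubated for 30 min at room temperature with 200 nmole of a random double-stranded 16-mer DNA library in Tris/NaCl/DTT/glycerol buffer, then washed, crosslinked (0.1% formaldehyde), proximity-ligated, PCR-amplified and sequenced on an Illumina NextSeq500. The binding signal of each hexamer is its read frequency for a factor divided by its frequency for the tag-only sample.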
# ETV5 = ETV5 (Homo sapiens, UniProt P41161 1-510); conditions: protein: recombinant; tags: N-terminal GST; dsDNA, one strand shown
# Outline: as §1
# HSF1 = HSF1 (Homo sapiens, UniProt Q00613 1-529); conditions: protein: recombinant; tags: N-terminal GST; chain copies: 3; dsDNA, one strand shown
# Outline: as §1
# SPIC = molecular target: T2, SPIC (Homo sapiens, UniProt Q8N5J4 1-248); conditions: protein: recombinant; tags: N-terminal GST; dsDNA, one strand shown
# T2 sequence: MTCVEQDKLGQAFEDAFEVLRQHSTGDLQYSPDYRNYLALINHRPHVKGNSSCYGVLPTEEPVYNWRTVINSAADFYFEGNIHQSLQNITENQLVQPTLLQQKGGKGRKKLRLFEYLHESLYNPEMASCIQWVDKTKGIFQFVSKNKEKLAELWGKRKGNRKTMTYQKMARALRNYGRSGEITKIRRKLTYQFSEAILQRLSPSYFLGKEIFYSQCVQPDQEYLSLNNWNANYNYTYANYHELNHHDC
# Outline: as §1
# ELF4 = ELF4 (Homo sapiens, UniProt Q99607 1-663); conditions: protein: recombinant; tags: N-terminal GST; dsDNA, one strand shown
# Outline: as §1
# ELK4 = molecular target: T3, ELK4 (Homo sapiens, UniProt P28324-2 1-405); conditions: protein: recombinant; tags: N-terminal GST; dsDNA, one strand shown
# T3 sequence: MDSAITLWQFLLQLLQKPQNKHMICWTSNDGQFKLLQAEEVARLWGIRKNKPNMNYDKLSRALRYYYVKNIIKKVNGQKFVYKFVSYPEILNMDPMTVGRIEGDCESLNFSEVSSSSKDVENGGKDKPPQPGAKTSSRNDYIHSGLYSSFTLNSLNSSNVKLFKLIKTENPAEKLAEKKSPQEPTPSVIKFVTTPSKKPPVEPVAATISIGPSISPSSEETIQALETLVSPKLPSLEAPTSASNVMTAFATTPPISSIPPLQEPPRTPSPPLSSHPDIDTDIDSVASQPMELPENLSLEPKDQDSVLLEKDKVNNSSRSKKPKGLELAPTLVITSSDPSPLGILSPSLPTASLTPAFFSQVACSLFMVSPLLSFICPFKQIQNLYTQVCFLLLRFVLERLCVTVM
# Outline: as §1
# ETV2 = molecular target: T4, ETV2 (Homo sapiens, UniProt O00321 1-342); conditions: protein: recombinant; tags: N-terminal GST; dsDNA, one strand shown
# T4 sequence: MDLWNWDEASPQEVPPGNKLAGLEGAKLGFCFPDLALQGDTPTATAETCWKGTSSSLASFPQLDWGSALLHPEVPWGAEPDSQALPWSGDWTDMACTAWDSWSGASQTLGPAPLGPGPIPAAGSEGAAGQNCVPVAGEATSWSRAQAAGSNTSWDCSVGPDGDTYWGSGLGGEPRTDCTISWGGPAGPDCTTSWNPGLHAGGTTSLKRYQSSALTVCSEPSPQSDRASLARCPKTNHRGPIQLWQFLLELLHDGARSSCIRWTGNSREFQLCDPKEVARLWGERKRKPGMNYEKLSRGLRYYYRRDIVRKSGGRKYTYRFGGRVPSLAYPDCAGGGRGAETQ
# Outline: as §1
# ELF3 = molecular target: T5, ELF3 (Homo sapiens, UniProt P78545 1-371); conditions: protein: recombinant; tags: N-terminal GST; dsDNA, one strand shown
# T5 sequence: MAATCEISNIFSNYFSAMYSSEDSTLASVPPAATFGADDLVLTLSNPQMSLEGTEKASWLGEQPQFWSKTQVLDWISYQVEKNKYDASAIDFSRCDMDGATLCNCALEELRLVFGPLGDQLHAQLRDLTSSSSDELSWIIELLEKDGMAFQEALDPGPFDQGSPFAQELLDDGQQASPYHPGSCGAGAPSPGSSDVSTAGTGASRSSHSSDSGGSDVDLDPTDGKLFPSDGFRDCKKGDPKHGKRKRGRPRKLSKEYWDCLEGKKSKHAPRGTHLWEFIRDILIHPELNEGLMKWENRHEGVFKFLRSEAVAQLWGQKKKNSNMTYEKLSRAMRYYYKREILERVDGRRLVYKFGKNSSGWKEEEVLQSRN
# Outline: as §1
# CRX = CRX (Homo sapiens, UniProt O43186 1-299); conditions: protein: recombinant; tags: N-terminal GST; dsDNA, one strand shown
# Outline: as §1
# ETV1 = ETV1 (Homo sapiens, UniProt P50549 1-477); conditions: protein: recombinant; tags: N-terminal GST; dsDNA, one strand shown
# Outline: as §1
# ERF = molecular target: T6, ERF (Homo sapiens, UniProt P50548 1-548); conditions: protein: recombinant; tags: N-terminal GST; dsDNA, one strand shown
# T6 sequence: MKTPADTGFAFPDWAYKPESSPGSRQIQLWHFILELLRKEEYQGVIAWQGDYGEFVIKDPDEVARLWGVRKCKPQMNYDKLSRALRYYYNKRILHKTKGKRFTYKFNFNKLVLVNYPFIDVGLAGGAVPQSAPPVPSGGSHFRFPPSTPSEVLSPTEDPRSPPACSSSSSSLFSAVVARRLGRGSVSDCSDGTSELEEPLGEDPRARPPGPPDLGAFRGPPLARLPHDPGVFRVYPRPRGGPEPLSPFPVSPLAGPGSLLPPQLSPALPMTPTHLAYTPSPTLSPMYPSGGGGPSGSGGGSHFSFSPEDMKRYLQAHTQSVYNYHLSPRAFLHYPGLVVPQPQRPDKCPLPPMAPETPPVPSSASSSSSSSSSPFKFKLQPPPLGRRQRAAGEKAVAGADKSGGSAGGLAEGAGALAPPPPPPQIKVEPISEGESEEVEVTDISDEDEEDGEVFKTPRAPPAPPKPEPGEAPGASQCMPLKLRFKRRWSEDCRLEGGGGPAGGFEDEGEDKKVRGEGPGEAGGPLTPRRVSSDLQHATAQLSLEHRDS
# Outline: as §1
# ETV3L = molecular target: T7, ETV3L (Homo sapiens, UniProt Q6ZN32 1-361); conditions: protein: recombinant; tags: N-terminal GST; dsDNA, one strand shown
# T7 sequence: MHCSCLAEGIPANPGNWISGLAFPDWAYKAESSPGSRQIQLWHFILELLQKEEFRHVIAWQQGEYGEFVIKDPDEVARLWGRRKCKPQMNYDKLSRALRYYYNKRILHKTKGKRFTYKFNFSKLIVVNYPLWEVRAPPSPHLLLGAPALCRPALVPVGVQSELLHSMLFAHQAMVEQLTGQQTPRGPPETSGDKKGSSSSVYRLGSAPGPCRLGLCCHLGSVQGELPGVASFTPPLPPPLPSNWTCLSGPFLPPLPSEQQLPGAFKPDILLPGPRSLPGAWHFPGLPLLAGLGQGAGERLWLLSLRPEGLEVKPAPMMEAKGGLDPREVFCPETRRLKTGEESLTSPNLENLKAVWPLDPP
# Outline: as §1
# ETS2 = molecular target: T8, ETS2 (Homo sapiens, UniProt P15036 1-469); conditions: protein: recombinant; tags: N-terminal GST; dsDNA, one strand shown
# T8 sequence: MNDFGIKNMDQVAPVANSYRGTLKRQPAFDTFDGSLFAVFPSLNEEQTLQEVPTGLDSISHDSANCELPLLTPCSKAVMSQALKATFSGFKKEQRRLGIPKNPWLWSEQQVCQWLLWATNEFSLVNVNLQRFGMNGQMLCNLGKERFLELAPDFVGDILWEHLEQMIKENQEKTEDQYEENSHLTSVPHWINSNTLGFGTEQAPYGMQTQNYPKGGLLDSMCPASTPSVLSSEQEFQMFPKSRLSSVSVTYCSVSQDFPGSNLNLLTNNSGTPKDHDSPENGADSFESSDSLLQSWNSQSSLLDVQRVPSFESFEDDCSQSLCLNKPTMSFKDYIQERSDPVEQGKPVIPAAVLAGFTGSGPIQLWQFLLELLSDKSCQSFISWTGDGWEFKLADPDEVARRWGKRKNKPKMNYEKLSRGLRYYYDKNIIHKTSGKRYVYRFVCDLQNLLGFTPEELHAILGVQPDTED
# Outline: as §1
# SPDEF = molecular target: T9, SPDEF (Homo sapiens, UniProt O95238 1-335); conditions: protein: recombinant; tags: N-terminal GST; dsDNA, one strand shown
# T9 sequence: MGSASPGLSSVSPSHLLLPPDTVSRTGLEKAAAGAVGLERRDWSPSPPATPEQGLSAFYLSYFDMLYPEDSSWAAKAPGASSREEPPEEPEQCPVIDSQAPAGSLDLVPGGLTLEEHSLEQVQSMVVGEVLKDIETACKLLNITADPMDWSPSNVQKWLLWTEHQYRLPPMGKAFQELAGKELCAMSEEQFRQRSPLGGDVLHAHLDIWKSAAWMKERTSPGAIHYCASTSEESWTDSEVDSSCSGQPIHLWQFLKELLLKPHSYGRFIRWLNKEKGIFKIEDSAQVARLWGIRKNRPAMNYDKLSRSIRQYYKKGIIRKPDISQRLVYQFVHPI
# Outline: as §1
# ETV7 = molecular target: T10, ETV7 (Homo sapiens, UniProt Q9Y603 1-341); conditions: protein: recombinant; tags: N-terminal GST; dsDNA, one strand shown
# T10 sequence: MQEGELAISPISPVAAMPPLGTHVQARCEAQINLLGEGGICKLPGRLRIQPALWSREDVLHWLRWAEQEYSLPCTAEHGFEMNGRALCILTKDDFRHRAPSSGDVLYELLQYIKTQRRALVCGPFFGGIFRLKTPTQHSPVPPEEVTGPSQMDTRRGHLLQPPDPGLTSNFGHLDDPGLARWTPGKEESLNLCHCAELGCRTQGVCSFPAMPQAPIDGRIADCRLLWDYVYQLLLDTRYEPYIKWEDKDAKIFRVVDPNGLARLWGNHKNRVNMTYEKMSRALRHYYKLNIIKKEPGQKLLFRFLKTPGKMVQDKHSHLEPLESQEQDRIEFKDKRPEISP
# Outline: as §1
# ELF5 = molecular target: T11, ELF5 (Homo sapiens, UniProt Q9UKW6-2 1-255); conditions: protein: recombinant; tags: N-terminal GST; dsDNA, one strand shown
# T11 sequence: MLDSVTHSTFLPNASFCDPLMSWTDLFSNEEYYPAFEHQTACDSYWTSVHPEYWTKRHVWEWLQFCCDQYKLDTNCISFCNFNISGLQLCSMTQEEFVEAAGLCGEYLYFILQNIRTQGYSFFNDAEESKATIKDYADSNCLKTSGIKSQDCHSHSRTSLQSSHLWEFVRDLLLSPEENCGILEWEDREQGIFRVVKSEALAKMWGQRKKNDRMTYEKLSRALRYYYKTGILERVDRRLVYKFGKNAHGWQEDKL
# Outline: as §1
# ETV3 = molecular target: T12, ETV3 (Homo sapiens, UniProt P41162-2 1-143); conditions: protein: recombinant; tags: N-terminal GST; dsDNA, one strand shown
# T12 sequence: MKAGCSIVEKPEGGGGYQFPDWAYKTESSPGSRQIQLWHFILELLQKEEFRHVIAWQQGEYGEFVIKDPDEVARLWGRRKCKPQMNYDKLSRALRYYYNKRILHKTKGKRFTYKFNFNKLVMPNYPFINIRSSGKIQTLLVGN
# Outline: as §1
# ETV6 = ETV6 (Homo sapiens, UniProt P41212 1-452); conditions: protein: recombinant; tags: N-terminal GST; dsDNA, one strand shown
# Outline: as §1
# Chain of CRX (O43186 whole entry): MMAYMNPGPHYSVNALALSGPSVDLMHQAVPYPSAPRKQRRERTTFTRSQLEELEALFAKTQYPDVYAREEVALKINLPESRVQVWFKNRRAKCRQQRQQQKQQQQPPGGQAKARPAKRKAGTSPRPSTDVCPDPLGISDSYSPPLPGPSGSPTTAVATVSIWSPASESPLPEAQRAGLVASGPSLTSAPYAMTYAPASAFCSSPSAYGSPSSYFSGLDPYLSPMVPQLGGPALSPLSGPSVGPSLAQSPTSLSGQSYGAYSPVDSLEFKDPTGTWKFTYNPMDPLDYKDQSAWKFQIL
# Chain of ELF4 (Q99607 whole entry): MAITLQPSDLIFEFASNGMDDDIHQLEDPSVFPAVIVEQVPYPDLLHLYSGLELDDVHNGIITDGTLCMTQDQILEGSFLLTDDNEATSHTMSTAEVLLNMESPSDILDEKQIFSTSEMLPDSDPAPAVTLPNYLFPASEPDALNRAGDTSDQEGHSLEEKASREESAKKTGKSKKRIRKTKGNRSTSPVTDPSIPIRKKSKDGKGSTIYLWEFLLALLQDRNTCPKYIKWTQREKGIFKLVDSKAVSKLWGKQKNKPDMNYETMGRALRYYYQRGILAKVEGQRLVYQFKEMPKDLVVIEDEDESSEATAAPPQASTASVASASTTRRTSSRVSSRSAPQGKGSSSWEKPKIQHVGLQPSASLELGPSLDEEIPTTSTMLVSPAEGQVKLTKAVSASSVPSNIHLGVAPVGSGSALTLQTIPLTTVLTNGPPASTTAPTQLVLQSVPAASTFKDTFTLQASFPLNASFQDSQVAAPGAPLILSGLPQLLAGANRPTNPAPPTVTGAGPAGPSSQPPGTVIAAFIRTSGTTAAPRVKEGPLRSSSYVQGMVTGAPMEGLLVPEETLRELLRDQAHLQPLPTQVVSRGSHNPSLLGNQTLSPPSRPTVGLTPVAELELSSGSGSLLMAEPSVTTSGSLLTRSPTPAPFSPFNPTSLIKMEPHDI
# Chain of ETV1 (P50549 whole entry): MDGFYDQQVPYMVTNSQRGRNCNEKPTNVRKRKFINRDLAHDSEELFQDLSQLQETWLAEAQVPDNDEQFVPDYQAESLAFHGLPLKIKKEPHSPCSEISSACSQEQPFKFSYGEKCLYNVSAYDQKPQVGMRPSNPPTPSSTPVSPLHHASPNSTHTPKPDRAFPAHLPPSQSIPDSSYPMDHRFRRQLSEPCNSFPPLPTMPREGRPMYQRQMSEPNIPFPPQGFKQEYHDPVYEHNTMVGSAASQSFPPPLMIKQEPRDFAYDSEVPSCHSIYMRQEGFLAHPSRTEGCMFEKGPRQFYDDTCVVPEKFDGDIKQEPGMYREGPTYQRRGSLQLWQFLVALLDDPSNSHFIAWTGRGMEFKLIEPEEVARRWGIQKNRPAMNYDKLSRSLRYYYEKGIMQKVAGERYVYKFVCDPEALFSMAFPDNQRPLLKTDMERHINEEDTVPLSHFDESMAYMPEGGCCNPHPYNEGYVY
# Chain of ETV6 (P41212 whole entry): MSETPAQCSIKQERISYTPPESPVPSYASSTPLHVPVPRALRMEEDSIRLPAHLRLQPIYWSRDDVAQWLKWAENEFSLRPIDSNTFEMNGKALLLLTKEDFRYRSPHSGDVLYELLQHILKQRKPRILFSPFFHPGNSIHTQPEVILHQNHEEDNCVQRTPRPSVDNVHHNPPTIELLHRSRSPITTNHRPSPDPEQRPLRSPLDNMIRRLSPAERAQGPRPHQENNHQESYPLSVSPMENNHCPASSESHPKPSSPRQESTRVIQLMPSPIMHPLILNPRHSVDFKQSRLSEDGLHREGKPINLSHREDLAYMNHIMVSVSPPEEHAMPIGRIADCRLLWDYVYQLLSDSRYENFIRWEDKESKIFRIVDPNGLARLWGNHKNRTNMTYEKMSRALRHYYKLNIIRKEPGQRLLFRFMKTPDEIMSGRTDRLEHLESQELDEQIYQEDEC
# Chain of ETV5 (P41161 whole entry): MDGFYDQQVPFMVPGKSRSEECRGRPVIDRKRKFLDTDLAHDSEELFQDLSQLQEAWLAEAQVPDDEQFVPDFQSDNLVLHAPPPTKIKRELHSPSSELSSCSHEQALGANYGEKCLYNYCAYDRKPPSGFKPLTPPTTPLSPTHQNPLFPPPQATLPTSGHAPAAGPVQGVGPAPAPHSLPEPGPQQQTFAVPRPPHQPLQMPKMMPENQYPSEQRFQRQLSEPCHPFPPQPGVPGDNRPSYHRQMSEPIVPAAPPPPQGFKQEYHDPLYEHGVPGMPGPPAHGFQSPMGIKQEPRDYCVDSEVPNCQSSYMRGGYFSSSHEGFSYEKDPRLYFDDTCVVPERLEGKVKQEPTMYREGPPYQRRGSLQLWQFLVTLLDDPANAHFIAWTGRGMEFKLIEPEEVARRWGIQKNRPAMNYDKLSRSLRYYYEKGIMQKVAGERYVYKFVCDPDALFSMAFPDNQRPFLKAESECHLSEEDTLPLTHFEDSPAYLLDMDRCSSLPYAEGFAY
# Chain of HSF1 (Q00613 whole entry): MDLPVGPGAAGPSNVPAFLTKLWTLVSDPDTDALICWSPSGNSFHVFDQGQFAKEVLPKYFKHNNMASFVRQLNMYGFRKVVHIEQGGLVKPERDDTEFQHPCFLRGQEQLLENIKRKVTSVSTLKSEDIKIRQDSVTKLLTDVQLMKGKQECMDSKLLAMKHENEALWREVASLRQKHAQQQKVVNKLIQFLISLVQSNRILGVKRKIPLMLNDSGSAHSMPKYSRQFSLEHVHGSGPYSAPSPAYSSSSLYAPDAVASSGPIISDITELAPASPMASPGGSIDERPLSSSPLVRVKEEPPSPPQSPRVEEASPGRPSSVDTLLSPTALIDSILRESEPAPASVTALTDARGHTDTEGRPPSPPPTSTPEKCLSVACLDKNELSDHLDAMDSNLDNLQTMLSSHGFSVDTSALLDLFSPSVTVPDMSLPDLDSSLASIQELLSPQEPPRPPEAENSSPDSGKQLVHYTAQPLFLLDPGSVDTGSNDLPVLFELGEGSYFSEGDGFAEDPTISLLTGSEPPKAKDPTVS
sequence,measurement,setting,value
CCGACC,binding signal,FEV,"1.71 fold enrichment (6-mer frequency, TF over GST control)"
same,binding signal,ETV5,"1.5 fold enrichment (6-mer frequency, TF over GST control)"
same,binding signal,HSF1,"1.14 fold enrichment (6-mer frequency, TF over GST control)"
same,binding signal,SPIC,"1.45 fold enrichment (6-mer frequency, TF over GST control)"
same,binding signal,ELF4,"1.54 fold enrichment (6-mer frequency, TF over GST control)"
same,binding signal,ELK4,"1.61 fold enrichment (6-mer frequency, TF over GST control)"
same,binding signal,ETV2,"1.46 fold enrichment (6-mer frequency, TF over GST control)"
same,binding signal,ELF3,"1.63 fold enrichment (6-mer frequency, TF over GST control)"
same,binding signal,CRX,"1.13 fold enrichment (6-mer frequency, TF over GST control)"
same,binding signal,ETV1,"1.53 fold enrichment (6-mer frequency, TF over GST control)"
same,binding signal,ERF,"1.59 fold enrichment (6-mer frequency, TF over GST control)"
same,binding signal,ETV3L,"1.67 fold enrichment (6-mer frequency, TF over GST control)"
same,binding signal,ETS2,"1.49 fold enrichment (6-mer frequency, TF over GST control)"
same,binding signal,SPDEF,"1.54 fold enrichment (6-mer frequency, TF over GST control)"
same,binding signal,ETV7,"1.55 fold enrichment (6-mer frequency, TF over GST control)"
same,binding signal,ELF5,"1.48 fold enrichment (6-mer frequency, TF over GST control)"
same,binding signal,ETV3,"1.46 fold enrichment (6-mer frequency, TF over GST control)"
same,binding signal,ETV6,"1.67 fold enrichment (6-mer frequency, TF over GST control)"
